Most compounds without a hit are left out; they make up all but 18% or so of the library.
DT40 TDP1 CPT = DT40-hTDP1 cell growth loss with CPT. chicken DT40 Tdp1-/-;hTDP1 cells + 20 nM CPT, ATP luminescence, 48 h. Potency, µM (series often up to 46.2 µM), inactives show at the top dose activity change, negative = growth inhibition, actives largely listed as inhibitors. actives 12% (n = 420,000); also: potency is read from the fitted curve at half-maximal effect; % is scaled to controls: 0 for no effect and ±100 for the full control effect; nearly all actives have a fitted effect of over 55% in size
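Chicken DT40 Tdp1-/- cells stably complemented with human TDP1 were seeded at 400 cells/well in medium containing 20 nM camptothecin, exposed to pin-transferred compounds, and grown at 37 °C for at least 48 hr. Viability was read as ATP luminescence.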
DT40 TDP1 no CPT = qHTS for Inhibitors of human tyrosyl-DNA phosphodiesterase 1 (TDP1): qHTS in cells in absence of CPT; DT40 Tdp1-/- hTDP1 cells, no CPT, ATP luminescence, 48 h; Potency, µM (titrated, usually from 46.2 µM), inactives show at the top dose activity change, negative = growth inhibition, most hits filed as inhibitors; actives 15% (n = 420,000); AID 686978, 2013; also: potency is read from the fitted curve at half-maximal effect; % is scaled to controls: 0 for no effect and ±100 for the full control effect; nearly all actives have a fitted effect of over 55% in size
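Stably hTDP1-transfected Tdp1-null chicken DT40 cells were treated with library compounds minus camptothecin and grown for at least 48 hr at 37 °C, after which cellular ATP was quantified by luminescence.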
TGFb SMAD3 inh = blocks TGF-b signaling | HepG2 CAGA-GFP TGF-b/SMAD3 reporter, GFP fluorescence, 18 h; TGF-beta stimulated, 500 pg/mL final | Potency, µM (highest dose often 46.1 µM), for inactives: top-dose activity, negative = inhibition, most hits filed as inhibitors | actives 1.2% (n = 410,000) | AID 588855; also: potency is read from the fitted curve at half-maximal effect; % is scaled to controls: 0 for no effect and ±100 for the full control effect; nearly all actives have a fitted effect of over 65% in size
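Read-out: total well GFP (ex488/em500-530) summed from mean per-cell fluorescence. Cells: HEPG2 CAGA-GFP, 1% FBS DMEM, 18 h at 37 degrees C with 500 pg/mL final TGF-beta. Unstimulated wells served as the full-inhibition control; stimulated DMSO wells = 0%.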
HepG2 tox = HepG2 cytotoxicity, counter-screen for TGF-b inhibitors; HepG2 CAGA-GFP viability, ATP luminescence, 18 h; Potency, µM (top dose mostly 46.1 µM), without a hit: at the top dose activity change, negative = cytotoxicity, actives largely listed as cytotoxic; actives 0.76% (n = 410,000); AID 588856; also: potency is read from the fitted curve at half-maximal effect
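CellTiter-Glo luminescence gave cytotoxicity after 18 hours at 37 degrees C. The cells were HepG2 CAGA-GFP in 1% FBS DMEM, stimulated with 500 pg/mL TGF-beta after compound addition. %Activity was normalised to no-cell wells (complete cell-killing) and DMSO (no toxicity), and curves were fitted and classified.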
IL-1B inflam inh = blocks inflammasome-driven IL-1 beta release; THP-1 LPS/ATP IL-1B secretion, AlphaLISA, 16 h; hits give low values; activity change, % at 57.5 µM; actives 4.7% (n = 360,000); in the data active = activity change below about -50%; inconclusive = mostly about -30% to -49%; also: % is scaled to controls: 0 for no effect and ±100 for the full control effect
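Secreted IL-1B measured by AlphaLISA bead assay after 16 h compound exposure of THP-1 cells; compounds (final up to 57.5 uM) added 1 h before LPS (250 ng/mL) and ATP (1.25 mM) stimulation; lower signal means less secretion.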
TDP1 inh = blocks human tyrosyl-DNA phosphodiesterase 1 | recombinant TDP1, AlphaScreen DNA substrate cleavage | actives 0.28% (n = 350,000) | Potency, µM (doses to about 130 µM), without a hit: at the top dose activity change, negative = inhibition, actives largely listed as inhibitors | Q9NUW8; also: potency is read from the fitted curve at half-maximal effect; % is scaled to controls: 0 for no effect and ±100 for the full control effect; nearly all actives have a fitted effect of over 40% in size
Target sequence (Q9NUW8 whole entry, looked up): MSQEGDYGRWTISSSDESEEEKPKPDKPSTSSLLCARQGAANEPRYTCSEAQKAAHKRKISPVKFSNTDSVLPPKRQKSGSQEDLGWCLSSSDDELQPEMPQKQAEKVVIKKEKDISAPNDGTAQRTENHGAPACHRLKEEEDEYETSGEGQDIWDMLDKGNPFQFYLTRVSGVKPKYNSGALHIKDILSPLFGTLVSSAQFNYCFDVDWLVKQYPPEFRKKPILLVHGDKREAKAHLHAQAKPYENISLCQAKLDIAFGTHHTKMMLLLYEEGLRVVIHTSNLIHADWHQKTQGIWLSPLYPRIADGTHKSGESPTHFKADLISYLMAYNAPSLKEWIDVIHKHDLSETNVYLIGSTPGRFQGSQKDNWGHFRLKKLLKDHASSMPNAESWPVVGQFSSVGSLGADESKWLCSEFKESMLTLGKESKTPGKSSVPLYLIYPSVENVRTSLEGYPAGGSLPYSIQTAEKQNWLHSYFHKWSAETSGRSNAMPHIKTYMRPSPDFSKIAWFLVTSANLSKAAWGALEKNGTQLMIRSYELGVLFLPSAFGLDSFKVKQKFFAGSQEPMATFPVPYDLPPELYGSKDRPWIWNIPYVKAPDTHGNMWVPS
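E. coli-derived human Tdp1, 1 nM final. Cpd preinc 15 min RT; substrate 15 nM final, 5 min RT; AS bead mix 10 ug/ml final, 10 min RT. Signal loss = tyrosine-FITC cleavage. No-enzyme wells = max signal.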
An asterisk follows results filed as active; ? = inconclusive; . = no result shown; [ ] = remark or other dose. Unless noted, calls follow the shape of the dose curve; as a rule, active = well fitted curve in the direction sought with a large enough effect; inconclusive = small, poorly fitted or top-dose-only effect, or another doubt; inactive = no such curve, though single readings can be large; an effect the other way counts as inactive or inconclusive.

SMILES | DT40 TDP1 CPT | DT40 TDP1 no CPT | TGFb SMAD3 inh | HepG2 tox | IL-1B inflam inh | TDP1 inh
CSc1ccc(C(=O)C2CCCN(Cc3ccc(N4CCNC4=O)cc3)C2)cc1 (configuration not stated) | 6.4% | ? | 0.2% | -9.2% | -97.4* | .
Cc1ccc(Cn2c(N)nc3ccccc32)cc1 | 18.4µM* | 9.2µM* | 3.5% | -27.2% | -25.3 | .
CCOc1ccccc1NC(=O)C(Cc1ccccc1)NS(=O)(=O)c1ccc(Br)s1 (configuration not stated) | 23.1µM* | ? | ? | -26.8% | . | 0.0%
Cc1ccc(Oc2c(C(F)(F)F)oc3cc(OCC(=O)NC4CCCCC4)ccc3c2=O)cc1 | ? | ? | -7.9% | 0.5% | . | .
CCOc1ccc(NC(=S)N2CCN(CCN3C(=O)c4cccc5cccc(c45)C3=O)CC2)cc1 | ? | 25.9µM* | -11.8% | -24.8% | 10.7 | 7.5%
CCOc1ccccc1NC(=O)CSc1nc2c(c(=O)[nH]1)CCC2 | -3.2% | ? | 3.0% | 1.3% | . | 8.6%
COc1ccc(-c2cc(C(=O)Nc3sc4c(c3C#N)CCCC4)c3ccccc3n2)cc1 | -21.6% | ? | -18.0% | -17.8% | -6.9 | 0.0%
COC(=O)c1ccc([C@H]2Nc3ccc(S(=O)(=O)Nc4ccc(C)cc4)cc3[C@H]3C=CC[C@H]32)cc1 | 13µM* | 14.6µM* | -2.8% | -5.0% | . | .
CC(C)(C)OC(=O)COc1cc(OCC(=O)OC(C)(C)C)c2c(=O)cc(-c3ccccc3)oc2c1 | ? | 18.4µM* | ? | -87.9% | -67.4* | -9.6%
COc1ccc(C2CC(c3cccc(C(F)(F)F)c3)=NN2c2ccc(S(N)(=O)=O)cc2)cc1 (configuration not stated) | ? | 25.9µM* | ? | -113.3% | ? | -8.7%[56.1 µM]
Cc1nn(Cc2ccc(Cl)cc2Cl)c(C)c1NC(=O)c1nn(C)cc1Cl | 8.2µM* | 9.2µM* | 20.9% | -16.4% | -0.2 | 4.8%
COc1ccc(C2CC(c3cc(OC)ccc3OC)n3nnnc3N2)cc1 (configuration not stated) | -24.9% | -24.4% | 8.4% | 4.7% | -17.3 | 2.9%
O=C(NCCc1ccccn1)C1CC12CCN(C(=O)c1cccc(C(F)(F)F)c1)CC2 (configuration not stated) | -4.4%[9.04 µM] | -19.1% | . | . | . | .
O=C(Nc1ccc(N2CCOCC2)c(Cl)c1)C1CCCCC1 | 20.6µM* | 16.4µM* | ? | 8.1% | -21.9 | -7.3%
COCCNC(=O)Cn1cc(C(=O)c2ccco2)c2ccccc21 | 17.5% | 1.0% | -24.2% | 2.0% | 8.2 | 2.6%
Cc1onc(-c2ccccc2Cl)c1C(N)=O | 1.0% | -14.3% | -0.6% | 4.9% | 0.0 | -4.8%
Cc1cc(C)cc(NC(=O)COC(=O)c2n[nH]c3ccccc23)c1 | -6.6% | -11.4% | ? | -12.8% | 0.0 | 6.3%
Fc1ccc(CN2CCCN(Cc3nc(-c4ccc5c(c4)OCO5)no3)CC2)cc1 | ? | ? | -15.2% | -23.6% | -11.1 | 2.6%
COCC(=O)N/N=C/c1c(C)[nH]n(-c2ccccc2)c1=O | 18.4µM* | 16.4µM* | 8.1% | -15.0% | -9.0 | 2.7%
CC(=O)NC(=S)Nc1ccc(S(=O)(=O)Nc2ncccn2)cc1 | -0.2% | -1.0% | 4.8% | 10.5% | 3.9 | 3.7%
Cc1cc(=O)n2[nH]c(-c3ccc(C(C)(C)C)cc3)cc2n1 | 18.4µM* | 20.6µM* | -3.3% | -42.1% | -2.6 | 0.0%
COc1cc(OC)cc(C(=O)N2CCN(C(=O)c3cccnc3)CC2)c1 | -0.5% | 6.5% | 0.9% | -1.0% | 14.6 | .
COC(=O)[C@]12CCCCC=C1N(Cc1ccc3c(c1)OCO3)C(=O)[C@H](CC(=O)N1CCC(c3ccccc3)CC1)C2 | ? | 18.4µM* | . | . | -13.1 | .
COc1ccccc1-c1c(C)nn2c(N3CCOCC3)cc(C)nc12 | -1.0% | 18.9% | 7.9% | 0.6% | 30.1 | .
Cc1ccc(NC(=O)CCc2c(C)nc3nc(C)nn3c2C)c(Cl)c1 | -6.3% | -17.4% | 33.2% | -0.3% | . | 0.0%
SMILES | DT40 TDP1 CPT | DT40 TDP1 no CPT | TGFb SMAD3 inh | HepG2 tox | IL-1B inflam inh | TDP1 inh
O=C(CCC(=O)N1CCOc2ccccc21)Nc1ccccc1Br | -14.6% | -15.8% | 0.3% | -6.7% | 6.8 | .
CCOC(=O)CCn1cnc2onc(-c3cc(OC)ccc3Cl)c2c1=O | 22.0% | -13.1% | -24.7% | -3.0% | . | -1.3%
O=C(CC(c1ccccc1)c1cc(Br)ccc1O)NCC1(c2ccccc2)CCCC1 (configuration not stated) | ? | ? | 17.8µM* | -98.7% | . | 6.3%
CCn1c(CCn2c3ccccc3c3ccccc32)n[nH]c1=S | 14.6µM* | ? | -23.4% | -19.2% | 4.0 | 2.6%
O=C(Cn1cc(C(F)(F)F)ccc1=O)Nc1ccc2c(c1)OCO2 | 6.9% | 0.5% | -0.7% | -2.2% | -21.1 | .
CCOC(=O)N1CCN(/[N+]([O-])=N/Oc2ccc(C(F)(F)F)cc2[N+](=O)[O-])CC1 | . | . | -21.6% | -21.5% | . | .
COc1cc(C(=O)NC(=S)Nc2ccc3c(c2)C(=O)N(C)C3=O)cc(OC)c1OC | -3.6% | 3.66µM* | -11.6% | -19.7% | 5.7 | -5.1%
CN(C)c1ccc(/C=C/c2nc(-c3ccccc3O)n(-c3ccccc3)n2)cc1 | 16.4µM* | ? | 6.6% | -21.7% | . | 6.3%
CC(=O)Nc1ccc(NC(=O)c2csnn2)cc1 | 3.5% | -6.2% | -21.0% | -20.4% | . | -4.7%

Screening results (PubChem)
